# Test results as given in the supplement of paper PMC10849652.
# About 7,900 targets were measured; listed, in parts, are those with a hit and a random draw of the rest. About 0.6% of all pairs of compound and target were hits. Unmarked numbers belong to inactive results.
# Key:
# Assay in all cases: log2 fold change, soluble protein after heating vs DMSO (PISA); higher = thermal stabilisation; K562 cells, 10 uM, 30 min; active = over 0.2 and 3.5 SD of the protein, either way, in both replicates (recomputed)
# [1] = compound: CC[C@@H]1C(=O)N(C)c2cnc(Nc3ccc(C(=O)NC4CCN(C)CC4)cc3OC)nc2N1C1CCCC1
# Procedure, shortened: (§1)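 K562 cells at 2×10^6 cells/mL were given 10 μM compound for 30 min. Aliquots then went through 3 min of heating across 48°C-58°C, were pooled, and were extracted in PBS with 0.5% NP-40 at 4°C, and the supernatant after 21,000xg for 90 min was quantified by TMTpro 16plex LC-MS/MS with channel sums equalised. Thermal stability relative to control samples, from duplicates, is given as log2 fold change.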
# volasertib = compound: CC[C@@H]1C(=O)N(C)c2cnc(Nc3ccc(C(=O)N[C@H]4CC[C@H](N5CCN(CC6CC6)CC5)CC4)cc3OC)nc2N1C(C)C [volasertib]
# Procedure, shortened: as §1
# [2] = compound: CC[C@H](C)N1C=C(C2=C(C=C(C=C21)C3=CN=C(C=C3)N4CCNCC4)C(=O)NCC5=C(C=C(NC5=O)C)C)C
# Procedure, shortened: as §1
# epoxomicin = compound: CC[C@H](C)[C@@H](C(=O)N[C@@H]([C@@H](C)O)C(=O)N[C@@H](CC(C)C)C(=O)[C@]1(CO1)C)NC(=O)[C@H]([C@@H](C)CC)N(C)C(=O)C [epoxomicin]
# Procedure, shortened: as §1
# [3] = compound: CCn1c(C(=O)N(C2CC2)C2CC2)cc2c3c(ncn3C)c(Nc3cc(C)n(C)n3)nc21
# Procedure, shortened: as §1
# [4] = compound: CCn1cc(-c2ccnc3[nH]c(-c4cccc(CN(C)C)c4)cc23)c(-c2ccc(NC(=O)N(C)C)cc2)n1
# Procedure, shortened: as §1
# [5] = compound: CN(C)CC(=O)Nc1ccc2[nH]c(=O)c3ccccc3c2c1
# Procedure, shortened: as §1
# rosiglitazone = compound: CN(CCOC1=CC=C(C=C1)C[C@H]2C(=O)NC(=O)S2)C3=CC=CC=N3 (racemic) [rosiglitazone]
# Procedure, shortened: as §1
# [6] = compound: CN1C2=C(C3=C1C(=O)N(N=C3)CC4=CC(=CC=C4)N)SC(=C2)S(=O)C
# Procedure, shortened: as §1
# [7] = compound: CN1CCC(CNc2ccc3ncc(-c4cccc(OC(F)(F)F)c4)n3n2)CC1
# Procedure, shortened: as §1
# saracatinib = compound: CN1CCN(CCOc2cc(OC3CCOCC3)c3c(Nc4c(Cl)ccc5c4OCO5)ncnc3c2)CC1 [saracatinib]
# Procedure, shortened: as §1
# sotrastaurin = compound: CN1CCN(c2nc(C3=C(c4c[nH]c5ccccc45)C(=O)NC3=O)c3ccccc3n2)CC1 [sotrastaurin]
# Procedure, shortened: as §1
# alvocidib = compound: CN1CC[C@H](c2c(O)cc(O)c3c(=O)cc(-c4ccccc4Cl)oc23)[C@H](O)C1 [alvocidib]
# Procedure, shortened: as §1
# Tubastatin A = compound: CN1CCc2c(c3ccccc3n2Cc2ccc(C(=O)NO)cc2)C1 [Tubastatin A]
# Procedure, shortened: as §1
# [8] = compound: CNC(=O)C1=CC=CC=C1NC2=NC(=NC=C2Cl)NC3=C(C=C(C=C3)N4CCOCC4)OC
# Procedure, shortened: as §1
# defactinib = compound: CNC(=O)c1ccc(Nc2ncc(C(F)(F)F)c(NCc3nccnc3N(C)S(C)(=O)=O)n2)cc1 [defactinib]
# Procedure, shortened: as §1
# rucaparib = compound: CNCc1ccc(-c2[nH]c3cc(F)cc4c3c2CCNC4=O)cc1 [rucaparib]
# Procedure, shortened: as §1
# [9] = compound: CNc1nc(-c2ccc3c(N)n[nH]c3c2)cc(N2C[C@@H](C(=O)NC3CCCCC3)CC[C@H]2C)n1
# Procedure, shortened: as §1
# encorafenib = compound: COC(=O)N[C@@H](C)CNc1nccc(-c2cn(C(C)C)nc2-c2cc(Cl)cc(NS(C)(=O)=O)c2F)n1 [encorafenib]
# Procedure, shortened: as §1
# [10] = compound: COC(=O)[C@H](CCSC)NC(=O)C1=C(C=C(C=C1)NC[C@H](CS)N)C2=CC=CC=C2
# Procedure, shortened: as §1
# Sequence of UniProt Q14997 (Q14997 whole entry, looked up): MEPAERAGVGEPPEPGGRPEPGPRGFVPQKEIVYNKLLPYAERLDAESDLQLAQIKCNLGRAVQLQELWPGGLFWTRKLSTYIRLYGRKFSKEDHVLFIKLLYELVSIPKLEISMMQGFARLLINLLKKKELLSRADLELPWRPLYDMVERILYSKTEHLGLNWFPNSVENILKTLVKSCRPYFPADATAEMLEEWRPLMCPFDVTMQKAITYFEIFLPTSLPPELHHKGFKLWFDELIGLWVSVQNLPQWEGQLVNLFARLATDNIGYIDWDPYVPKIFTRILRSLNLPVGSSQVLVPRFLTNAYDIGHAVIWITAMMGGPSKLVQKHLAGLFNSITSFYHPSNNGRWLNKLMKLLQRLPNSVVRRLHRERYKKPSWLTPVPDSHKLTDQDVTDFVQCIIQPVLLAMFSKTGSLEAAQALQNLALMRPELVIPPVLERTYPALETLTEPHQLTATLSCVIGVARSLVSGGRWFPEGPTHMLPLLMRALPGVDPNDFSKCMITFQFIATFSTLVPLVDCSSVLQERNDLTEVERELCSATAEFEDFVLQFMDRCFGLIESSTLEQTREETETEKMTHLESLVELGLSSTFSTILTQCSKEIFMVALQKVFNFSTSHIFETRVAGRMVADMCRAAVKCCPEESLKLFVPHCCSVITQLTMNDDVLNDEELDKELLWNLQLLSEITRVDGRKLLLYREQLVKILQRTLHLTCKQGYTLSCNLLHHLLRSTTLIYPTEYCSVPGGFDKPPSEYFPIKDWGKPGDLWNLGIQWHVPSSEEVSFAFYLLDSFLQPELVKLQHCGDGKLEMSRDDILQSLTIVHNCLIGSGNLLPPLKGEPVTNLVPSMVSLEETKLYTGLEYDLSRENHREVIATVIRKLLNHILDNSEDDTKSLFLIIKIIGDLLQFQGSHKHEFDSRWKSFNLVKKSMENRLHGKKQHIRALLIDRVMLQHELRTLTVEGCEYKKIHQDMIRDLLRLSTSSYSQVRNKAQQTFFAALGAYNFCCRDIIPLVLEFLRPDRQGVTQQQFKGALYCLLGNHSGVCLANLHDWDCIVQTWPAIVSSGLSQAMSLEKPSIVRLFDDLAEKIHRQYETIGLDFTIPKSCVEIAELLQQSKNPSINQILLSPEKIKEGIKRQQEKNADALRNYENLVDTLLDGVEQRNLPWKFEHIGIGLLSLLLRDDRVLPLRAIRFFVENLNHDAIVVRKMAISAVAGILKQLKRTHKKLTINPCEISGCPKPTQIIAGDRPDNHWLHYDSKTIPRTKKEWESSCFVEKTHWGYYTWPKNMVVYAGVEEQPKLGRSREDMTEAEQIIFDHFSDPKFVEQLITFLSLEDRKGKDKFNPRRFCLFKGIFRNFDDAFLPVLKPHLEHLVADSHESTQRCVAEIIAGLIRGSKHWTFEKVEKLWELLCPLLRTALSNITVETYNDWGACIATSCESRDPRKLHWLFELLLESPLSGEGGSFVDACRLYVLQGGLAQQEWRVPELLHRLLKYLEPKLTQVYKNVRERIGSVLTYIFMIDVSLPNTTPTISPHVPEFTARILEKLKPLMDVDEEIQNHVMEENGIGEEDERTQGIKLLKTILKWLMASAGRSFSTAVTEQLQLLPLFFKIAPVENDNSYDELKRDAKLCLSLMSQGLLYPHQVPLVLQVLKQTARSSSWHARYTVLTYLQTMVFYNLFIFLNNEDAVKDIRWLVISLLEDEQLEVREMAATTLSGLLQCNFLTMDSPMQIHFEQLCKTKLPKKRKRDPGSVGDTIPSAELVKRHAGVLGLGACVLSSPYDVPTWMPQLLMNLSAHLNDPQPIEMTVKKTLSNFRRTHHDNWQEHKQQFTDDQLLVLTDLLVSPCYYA
# Sequence of UniProt Q15366 (Q15366 whole entry, looked up): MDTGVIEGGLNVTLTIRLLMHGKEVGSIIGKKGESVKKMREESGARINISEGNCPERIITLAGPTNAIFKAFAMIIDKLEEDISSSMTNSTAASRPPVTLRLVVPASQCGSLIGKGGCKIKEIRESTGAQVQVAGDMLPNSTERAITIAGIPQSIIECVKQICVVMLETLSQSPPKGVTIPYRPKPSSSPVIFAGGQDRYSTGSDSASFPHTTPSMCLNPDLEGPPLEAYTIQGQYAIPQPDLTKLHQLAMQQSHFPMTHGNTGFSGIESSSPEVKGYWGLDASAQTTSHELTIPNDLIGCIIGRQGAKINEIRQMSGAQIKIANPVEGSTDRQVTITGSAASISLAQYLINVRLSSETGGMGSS
# Sequence of UniProt Q8IZL8 (Q8IZL8 whole entry, looked up): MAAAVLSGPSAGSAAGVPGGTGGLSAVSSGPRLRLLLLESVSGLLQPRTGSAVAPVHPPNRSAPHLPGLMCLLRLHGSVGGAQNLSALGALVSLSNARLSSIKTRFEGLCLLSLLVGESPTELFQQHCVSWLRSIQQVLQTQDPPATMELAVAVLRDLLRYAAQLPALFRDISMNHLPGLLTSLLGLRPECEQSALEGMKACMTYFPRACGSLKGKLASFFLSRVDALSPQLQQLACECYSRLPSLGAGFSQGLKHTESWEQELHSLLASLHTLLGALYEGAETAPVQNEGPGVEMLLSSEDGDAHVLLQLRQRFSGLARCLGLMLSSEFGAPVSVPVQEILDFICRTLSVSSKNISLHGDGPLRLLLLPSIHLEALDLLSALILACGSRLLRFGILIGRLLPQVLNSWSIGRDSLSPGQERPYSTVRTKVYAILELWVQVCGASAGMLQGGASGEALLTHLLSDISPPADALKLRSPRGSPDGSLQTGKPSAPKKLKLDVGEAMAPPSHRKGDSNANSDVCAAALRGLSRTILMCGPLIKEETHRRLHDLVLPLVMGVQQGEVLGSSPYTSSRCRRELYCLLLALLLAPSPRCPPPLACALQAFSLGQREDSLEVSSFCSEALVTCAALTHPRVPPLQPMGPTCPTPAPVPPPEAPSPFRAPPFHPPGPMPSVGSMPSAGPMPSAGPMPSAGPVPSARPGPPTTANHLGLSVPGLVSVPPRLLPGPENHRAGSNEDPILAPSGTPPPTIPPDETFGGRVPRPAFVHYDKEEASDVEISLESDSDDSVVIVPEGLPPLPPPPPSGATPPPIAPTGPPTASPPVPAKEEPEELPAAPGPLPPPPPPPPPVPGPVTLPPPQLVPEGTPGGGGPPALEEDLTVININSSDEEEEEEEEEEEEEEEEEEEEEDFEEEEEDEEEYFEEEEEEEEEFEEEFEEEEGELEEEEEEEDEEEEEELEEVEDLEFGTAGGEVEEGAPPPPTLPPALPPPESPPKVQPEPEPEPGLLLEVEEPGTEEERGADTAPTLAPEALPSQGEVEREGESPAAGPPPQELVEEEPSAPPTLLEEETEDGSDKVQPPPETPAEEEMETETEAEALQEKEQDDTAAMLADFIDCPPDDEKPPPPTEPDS
# Sequence of UniProt Q9H0R6 (Q9H0R6 whole entry, looked up): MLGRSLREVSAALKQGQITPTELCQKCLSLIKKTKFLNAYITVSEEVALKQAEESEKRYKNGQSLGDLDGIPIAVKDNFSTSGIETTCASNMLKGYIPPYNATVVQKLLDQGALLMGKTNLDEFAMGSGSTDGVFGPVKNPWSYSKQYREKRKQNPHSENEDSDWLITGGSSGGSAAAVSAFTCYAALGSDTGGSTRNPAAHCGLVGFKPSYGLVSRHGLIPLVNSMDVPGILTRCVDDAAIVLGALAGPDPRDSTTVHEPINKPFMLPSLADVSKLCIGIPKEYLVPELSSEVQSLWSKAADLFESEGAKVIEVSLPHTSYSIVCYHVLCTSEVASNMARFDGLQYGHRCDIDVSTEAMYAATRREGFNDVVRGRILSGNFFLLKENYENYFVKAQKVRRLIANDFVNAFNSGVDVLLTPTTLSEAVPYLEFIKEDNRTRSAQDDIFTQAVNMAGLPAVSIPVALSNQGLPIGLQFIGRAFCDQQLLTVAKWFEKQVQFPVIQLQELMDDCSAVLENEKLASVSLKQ
# Sequence of UniProt P28340 (P28340 whole entry, looked up): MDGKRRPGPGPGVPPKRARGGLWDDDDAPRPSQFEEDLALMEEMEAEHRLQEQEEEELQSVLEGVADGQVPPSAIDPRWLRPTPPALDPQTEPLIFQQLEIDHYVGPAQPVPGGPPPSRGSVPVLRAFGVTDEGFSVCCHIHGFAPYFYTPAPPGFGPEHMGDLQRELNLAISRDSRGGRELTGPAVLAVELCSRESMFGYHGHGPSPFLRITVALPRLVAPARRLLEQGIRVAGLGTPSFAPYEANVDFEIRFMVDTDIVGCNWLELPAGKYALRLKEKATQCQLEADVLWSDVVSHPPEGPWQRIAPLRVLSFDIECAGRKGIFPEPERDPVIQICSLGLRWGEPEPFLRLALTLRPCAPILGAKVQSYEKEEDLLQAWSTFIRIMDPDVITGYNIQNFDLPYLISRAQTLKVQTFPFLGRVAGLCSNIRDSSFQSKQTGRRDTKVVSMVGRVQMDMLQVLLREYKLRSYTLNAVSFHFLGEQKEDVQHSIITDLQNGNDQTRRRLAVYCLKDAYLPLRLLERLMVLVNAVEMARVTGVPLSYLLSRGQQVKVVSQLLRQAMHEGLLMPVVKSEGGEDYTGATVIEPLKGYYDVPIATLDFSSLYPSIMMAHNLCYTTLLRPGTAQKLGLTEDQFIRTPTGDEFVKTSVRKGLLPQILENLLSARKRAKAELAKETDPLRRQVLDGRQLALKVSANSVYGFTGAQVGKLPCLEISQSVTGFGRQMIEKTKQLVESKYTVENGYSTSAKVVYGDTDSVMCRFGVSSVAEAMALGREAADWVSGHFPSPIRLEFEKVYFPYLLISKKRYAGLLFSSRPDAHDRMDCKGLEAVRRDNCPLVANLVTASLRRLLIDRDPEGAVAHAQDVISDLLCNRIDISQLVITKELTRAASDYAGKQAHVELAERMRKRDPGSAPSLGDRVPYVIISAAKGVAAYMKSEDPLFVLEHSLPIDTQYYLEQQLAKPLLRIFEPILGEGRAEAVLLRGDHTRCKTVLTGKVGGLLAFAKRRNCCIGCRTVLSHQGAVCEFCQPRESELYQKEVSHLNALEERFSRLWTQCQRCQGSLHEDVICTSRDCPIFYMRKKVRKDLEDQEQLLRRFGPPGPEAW
Target,log2 fold change [1],log2 fold change (volasertib),log2 fold change [2],log2 fold change (epoxomicin),log2 fold change [3],log2 fold change [4],log2 fold change [5],log2 fold change (rosiglitazone),log2 fold change [6],log2 fold change [7],log2 fold change (saracatinib),log2 fold change (sotrastaurin),log2 fold change (alvocidib),log2 fold change (Tubastatin A),log2 fold change [8],log2 fold change (defactinib),log2 fold change (rucaparib),log2 fold change [9],log2 fold change (encorafenib),log2 fold change [10]
POMP (UniProt Q9Y244),0.097,-0.049,0.008,0.581 (active),-0.005,0.021,-0.018,-0.059,-0.02,-0.004,0.075,0.035,0.046,-0.067,-0.035,-0.014,-0.013,-0.114,-0.071,0.136
PTPMT1 (UniProt Q8WUK0),-0.298,-0.127,0.002,0.088,0.044,-0.051,0.012,-0.012,-0.006,-1.21 (active),-0.037,-0.059,-0.008,-0.063,0.027,-0.07,-0.118,-0.019,0.044,0.045
PHKG2 (UniProt P15735),-0.155,-0.195,0.054,-0.004,0.01,0.043,-0.002,0.018,-0.027,-0.156,0.002,-0.071,-0.069,0.029,0.167,0.026,-0.032,0.1,0.181,-0.025
PLCG1 isoform 2 (UniProt P19174),-0.031,-0.25,0.05,0.014,-0.097,-0.187,0.085,0.09,0.083,-0.412 (active),-0.131,-0.005,-0.007,0.1,-0.048,-0.128,0.088,0.054,0.012,-0.007
PSMD7 (UniProt P51665),0.027,0.205,0,-0.236,0.01,0.027,-0.019,-0.047,0.083,0.06,-0.018,-0.028,0.088,0.001,0.015,0.079,0.063,0.022,0.03,0.017
PPP4R3B (UniProt Q5MIZ7),-0.052,-0.284 (active),0.05,-0.011,-0.03,-0.074,-0.001,0.06,-0.074,-0.15,-0.008,-0.05,-0.11,0.022,0.057,-0.023,-0.065,-0.033,0.014,0.003
PCBP2 isoform 3 (UniProt Q15366),-0.069,-0.263 (active),0.071,0.013,-0.036,-0.003,0.043,0.062,-0.001,-0.081,-0.023,-0.084,-0.148,0.025,-0.032,-0.187,0.041,0.013,0.075,-0.058
PIGT (UniProt Q969N2),0.02,-0.118,0.035,-0.011,0.019,-0.046,0.013,0.014,0.015,0.081,-0.024,-0.023,-0.021,-0.052,0.029,0.012,-0.002,0.013,0.048,-0.015
PPP6R1 (UniProt Q9UPN7),-0.098,-0.297 (active),0,-0.033,0.029,0.026,0.053,0.026,-0.007,-0.048,0.058,-0.064,-0.017,-0.08,0.038,-0.058,-0.013,-0.044,0.034,-0.027
PSMA3 (UniProt P25788),0.067,0.134,-0.025,-0.169,0.043,0.002,-0.003,-0.039,-0.027,0.046,0.012,0.038,-0.043,-0.006,0.014,0.048,-0.001,0.02,0.034,0
PMM2 (UniProt O15305),-0.03,-0.021,0.026,-0.021,-0.003,-0.002,-0.049,0.037,-0.076,-0.049,-0.025,0.062,0.006,-0.031,-0.183,0.022,0.018,-0.02,-0.006,0.058
PRPF38B (UniProt Q5VTL8),-0.152,-0.231,0.015,-0.002,-0.012,-0.02,-0.01,0.009,0.018,-0.073,0.011,-0.006,-0.073,-0.027,-0.287 (active),-0.27 (active),-0.08,-0.039,0.015,0.044
POLD1 (UniProt P28340),-0.061,-0.239 (active),0.053,0.123,0,-0.005,0.027,-0.029,-0.03,-0.171,0.018,-0.052,-0.121,0.055,-0.01,-0.115,-0.004,-0.004,0.131,-0.029
PSME4 (UniProt Q14997),0.076,0.038,0.04,0.35 (active),-0.014,-0.069,0.02,0.053,0.001,-0.137,-0.006,-0.035,-0.051,0.025,-0.027,0.037,-0.023,0.067,0.066,-0.029
POTEI (UniProt P0CG38),-0.009,-0.009,-0.043,-0.039,-0.026,0.009,-0.006,-0.028,-0.06,0.035,0.108,0.066,-0.038,-0.012,-0.02,-0.026,-0.049,-0.014,-0.007,-0.016
PSMB4 (UniProt P28070),0.073,0.114,-0.043,-0.202,0.011,0.031,-0.028,-0.045,0.021,0.057,-0.012,0.026,0.078,-0.002,-0.031,0.038,0.019,-0.032,0.011,0.006
PLSCR1 (UniProt O15162),0.025,-0.1,-0.069,-0.022,0.013,0.053,0.037,-0.033,-0.02,0.044,0.052,0.024,0.003,0.025,-0.058,0.006,-0.015,0.082,-0.006,0.006
PLIN2 (UniProt Q99541),-0.173,-0.259,-0.102,0.153,-0.008,-0.01,0.013,-0.033,0,-0.699 (active),-0.033,-0.243,0.01,0.015,0.026,-0.006,-0.012,-0.001,0.002,0.047
QRSL1 (UniProt Q9H0R6),0.044,-0.167,0.069,0.027,-0.003,-0.029,0.023,0.055,-0.053,-0.095,0.033,0.003,-0.103,0.01,-0.023,-0.105,-0.047,0.038,-0.017,-0.033
PXK (UniProt Q7Z7A4),-0.136,-0.077,0.04,0.029,0.004,-0.012,0.027,0.046,-0.028,-0.208,-0.023,0.004,-0.055,-0.033,0.03,-0.025,-0.027,-0.007,0.08,-0.048
PTDSS1 (UniProt P48651),0.004,0.009,-0.069,-0.035,-0.019,0.124,0,0.031,0.177,-0.081,-0.011,0.006,0.129,0.048,-0.065,0.13,0.292,0.07,0.224,0.01
PPM1G (UniProt O15355),-0.208,-0.381 (active),0.066,0.087,-0.001,-0.073,0.098,0.089,0.017,-0.025,-0.086,-0.213,-0.165,0.187,0.108,-0.226,-0.088,-0.038,0.085,-0.104
PIK3CB (UniProt P42338),0.017,-0.224 (active),0.082,0.033,-0.01,-0.071,0.008,0.078,0.003,0.175,-0.019,0.01,-0.026,0.001,-0.011,-0.04,0.014,0.042,-0.015,-0.003
PELP1 (UniProt Q8IZL8),0.056,0.017,-0.002,-0.004,-0.01,0.047,-0.009,0.017,0.006,0.021,-0.002,-0.007,-0.066,-0.021,-0.027,-0.082,-0.054,-0.069,-0.012,0.004
QKI (UniProt Q96PU8),-0.008,-0.1,0.084,0.049,0.022,0.023,0.034,0.041,0.017,-0.172,-0.004,-0.001,-0.106,0.062,-0.044,-0.23 (active),-0.006,-0.036,-0.036,0.004
PPIL4 (UniProt Q8WUA2),-0.024,-0.253 (active),0.043,0.011,-0.051,0.047,0.007,-0.03,0.022,-0.098,-0.012,-0.072,-0.071,-0.005,-0.123,-0.108,0.07,0.024,0.086,-0.031
